Experimental data as given in PubChem BioAssay (NCATS).
“And” between values parts separate entries of the source, which are not always exact repeats. Identical values can stand only once. Results filed as inconclusive are left out. The source made the active and inactive calls. Unless noted, calls come from the whole dose curve; as a rule, active = well fitted curve in either direction with a large enough effect (not every such curve was filed as active); inconclusive = small, poorly fitted or top-dose-only effect, or another doubt; inactive = flat fitted curve, though single readings scatter.

Columns and labels:
[1] = AP1 Signaling Pathway (AID 357);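 note: ME-180 reporter cells stimulated with EGF at its EC50 level; % is set by controls: 0 for no effect and ±100 for the full control effect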
Method in brief: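 In this screen, ME-180 cells in Opti-MEM with 0.5% dialyzed FBS received EC50 EGF and compound titrations for 5 h. AP-1 reporter beta-lactamase was detected via CCF4 ratio, giving AC50 for positive and negative modulators.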

[2] = biological target: Cytochrome P450 1A2 (Homo sapiens) (UniProt P05177); assay: p450-cyp1a2 (AID 410; calls by dose curve;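 note: -100% = full effect of reference inhibitor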)
Method in brief: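 20nM CYP1A2, 100uM Luciferin-ME (=Km), 100mM KPO4; cpd 10 min RT; +NADPH regen, 60 min RT; stop/detect 20 min; luminescence. Normalized to furafylline 57 uM = full inhibition.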

[3] = Stat Signaling Pathway (AID 446);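 note: ME-180 cervical cancer cells given 40 pM IL-6 alongside compound; SIE-controlled beta-lactamase reporter measured as 460/530 nm FRET emission ratio; % is set by controls: 0 for no effect and ±100 for the full control effect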
Method in brief: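 FRET read-out (405 nm excitation, 460/530 nm emission) of a beta-lactamase reporter under a STAT-inducible element in ME-180 cervical carcinoma cells. Cells with compound receive 40 pM IL-6 for 5 h. Values are normalised to AC90 stimulation and AC90 JAK-inhibitor controls.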

[4] = biological target: Glucocorticoid receptor (Homo sapiens) (UniProt P04150); assay: GR-EFC Redistribution (AID 451; calls by dose curve; note: potency is the fitted concentration of half-maximal effect); details: CHO-K1 GR-EFC translocation, beta-gal luminescence, 2 h
Method in brief: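 CHO-K1 cells stably expressing nuclear-localized β-gal enzyme acceptor and GR fused C-terminally to the enzyme donor fragment; ligand-driven nuclear translocation restores β-gal by complementation. Compounds titrated up to 46 uM final, 2 h at 37 °C; luminescence read.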

[5] = biological target: Mitogen-activated protein kinase 10 (Mus musculus) (UniProt Q61831); assay: JNK3 AlphaScreen Assay (AID 530);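 note: kinase came from lysate of stimulated human HepG2 cells; signal reports phosphorylation of biotinylated GST-cJun 1-79 at Ser73 with 10 µM ATP; % is set by controls: 0 for no effect and ±100 for the full control effect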
Method in brief: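 Biotinylated GST-cJun(1-79) served as substrate for JNK3 in HepG2 lysates stimulated with IL-1beta and TNF-alpha. ATP was 10 uM final, pH 7.6. Ser73 phosphorylation was quantified by AlphaScreen (680 nm excitation).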

[6] = biological target: 3',5'-cyclic-AMP phosphodiesterase 4B (Homo sapiens) (UniProt Q07343); assay: qHTS Assay for Inhibitors of PDE-IV (AID 607; active = well fitted activation curve with a large enough effect in the main read-out, with a control signal flat, not every such curve was filed as active; note: % of control where 0% means no effect)
Method in brief: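 Cell-based read-out of cAMP via a modified cyclic nucleotide-gated channel and membrane potential dye (535/590 nm) in HEK293 cells expressing PDE4 endogenously. Compounds tested up to 22.9 uM final; 100 uM RO 20-1724 reference.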

[7] = biological target: Cytochrome P450 3A4 (Homo sapiens) (UniProt P08684); assay: qHTS Assay for Activators of Cytochrome P450 3A4 (AID 885; active = well fitted curve in the direction sought with a large enough effect; an effect the other way counts as inactive or inconclusive; note: potency is the fitted concentration of half-maximal effect; nearly all actives have a fitted effect of over 65% in size)
Method in brief: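 Luminescent readout of luciferin formed from 25 uM Luciferin-PPXE (KM level) by 20 nM CYP3A4 in 200 mM KPO4, with 60 min NADPH-driven reaction at room temperature after 10 min compound exposure. Ketoconazole (57 uM) defined 100% inhibition.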

[8] = Primary qHTS for small molecule stabilizers of the endoplasmic reticulum resident proteome: Secreted ER Calcium Modulated Protein (SERCaMP) assay (AID 1508630; active = well fitted curve in the direction sought with a large enough effect; an effect the other way counts as inactive or inconclusive; note: % is set by controls: 0 for no effect and ±100 for the full control effect)
Method in brief: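 The SH-SY5Y reporter protocol was run at 3 concentrations up to 38.3 uM (primary) or 11 concentrations (follow-up): 16 h compound, 100 nM thapsigargin for 4 h, then extracellular luciferase luminescence.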

[9] = qHTS Assay for Lipid Storage Modulators (AID 1519; calls by dose curve; note: potency is the fitted concentration of half-maximal effect); details: Drosophila S3 cells, BODIPY lipid droplet/cell ratio, laser cytometry, cells loaded with oleic acid; for activity change, negative = inhibition: at 25.7 µM (top of the series)
Method in brief: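 Cells seeded at 5,000 per well were treated with compounds over a concentration series and loaded with oleic acid (400 uM, as added). Lipid droplet fluorescence (488 nm excitation, 500-530 nm channel) was read by laser-scanning cytometry and normalized to 20 uM Triacsin C.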

[10] = NFAT Signaling Pathway (AID 444); details: Jurkat NFAT-bla M1, carbachol, beta-lactamase ratio, 5 h
Method in brief: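 Jurkat cells carrying an NFAT-driven β-lactamase reporter and co-transfected muscarinic M1 receptor were treated with compound plus carbachol (1 uM final, an EC50 level) for 5 h at 37 °C. CCF4 loading followed for 1 h at RT; 460/530 nm ratio gave %activity.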

[11] = qHTS profiling for inhibitors of Plasmodium falciparum proliferation (AID 504749; active = well fitted curve in the direction sought with a large enough effect; an effect the other way counts as inactive or inconclusive; note: nearly all actives have a fitted effect of over 60% in size; note: potency is the fitted concentration of half-maximal effect;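 for activity, negative = inhibition: 0% = DMSO vehicle and full inhibition = artemisinin control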); details: P. falciparum in erythrocytes, SYBR Green DNA, 72 h, at 12.8 µM (top of the series)
Method in brief: (§1)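 Fluorescence of SYBR Green-bound parasite DNA, read at 485/535 nm, served as the growth measure. Infected erythrocytes were cultured with compound 72 h; artemisinin (0.29 uM) and DMSO wells defined the normalization range.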

CP203 = assay: as above; details: P. falciparum in erythrocytes, SYBR Green DNA, 72 h; series mostly up to 28.7 µM
Method in brief: as §1

CP268 = assay: as above; details: P. falciparum in erythrocytes, SYBR Green DNA, 72 h; series mostly up to 28.7 µM
Method in brief: as §1

CP297 = assay: as above; details: P. falciparum in erythrocytes, SYBR Green DNA, 72 h; series mostly up to 28.7 µM
Method in brief: as §1

CP215 = assay: as above; details: P. falciparum in erythrocytes, SYBR Green DNA, 72 h; series mostly up to 28.7 µM
Method in brief: as §1

[12] = biological target: Cytochrome P450 2D6 (Homo sapiens) (UniProt P10635); assay: qHTS Assay for Inhibitors and Substrates of Cytochrome P450 2D6 (AID 891; active = well fitted curve in the direction sought with a large enough effect; an effect the other way counts as inactive or inconclusive; note: nearly all actives have a fitted effect of over 60% in size; note: potency is the fitted concentration of half-maximal effect)
Method in brief: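 Luminescent read-out of luciferin formed by 5 nM human CYP2D6 demethylating 30 uM Luciferin-ME EGE (Km level) over 60 min at room temperature after NADPH regeneration addition. Data normalized to full inhibition by 1.43 uM quinidine.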

[13] = biological target: Glucocorticoid receptor (Homo sapiens) (UniProt P04150); assay: GR-GFP Redistribution (AID 450;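 active = compounds whose dose series gives a full or clear partial fitted curve of increased nuclear translocation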; note: potency is the fitted concentration of half-maximal effect); details: U2OS GR-GFP nuclear translocation, laser cytometry, 2 h
[14] = biological target: Ubiquitin carboxyl-terminal hydrolase 1 (Homo sapiens) (UniProt O94782); assay: Inhibitors of USP1/UAF1: Pilot qHTS (AID 504865; active = well fitted curve in the direction sought with a large enough effect; an effect the other way counts as inactive or inconclusive;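 note: rhodamine fluorescence freed from ubiquitin-rhodamine substrate followed over time; top concentration of the series differs between compounds; % is set by controls: 0 for no effect and ±100 for the full control effect; nearly all actives have a fitted effect of over 35% in size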)
Method in brief: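 Kinetic fluorescence assay: 1nM USP1/UAF1, 15 min compound preincubation, then 150nM Ub-Rho; 480/540 nm.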

[15] = measured here: cell count channel max response
[16] = measured here: lipid channel max response

Ubiquitin carboxyl-terminal hydrolase 1 (Homo sapiens), sequence (O94782 whole entry, looked up): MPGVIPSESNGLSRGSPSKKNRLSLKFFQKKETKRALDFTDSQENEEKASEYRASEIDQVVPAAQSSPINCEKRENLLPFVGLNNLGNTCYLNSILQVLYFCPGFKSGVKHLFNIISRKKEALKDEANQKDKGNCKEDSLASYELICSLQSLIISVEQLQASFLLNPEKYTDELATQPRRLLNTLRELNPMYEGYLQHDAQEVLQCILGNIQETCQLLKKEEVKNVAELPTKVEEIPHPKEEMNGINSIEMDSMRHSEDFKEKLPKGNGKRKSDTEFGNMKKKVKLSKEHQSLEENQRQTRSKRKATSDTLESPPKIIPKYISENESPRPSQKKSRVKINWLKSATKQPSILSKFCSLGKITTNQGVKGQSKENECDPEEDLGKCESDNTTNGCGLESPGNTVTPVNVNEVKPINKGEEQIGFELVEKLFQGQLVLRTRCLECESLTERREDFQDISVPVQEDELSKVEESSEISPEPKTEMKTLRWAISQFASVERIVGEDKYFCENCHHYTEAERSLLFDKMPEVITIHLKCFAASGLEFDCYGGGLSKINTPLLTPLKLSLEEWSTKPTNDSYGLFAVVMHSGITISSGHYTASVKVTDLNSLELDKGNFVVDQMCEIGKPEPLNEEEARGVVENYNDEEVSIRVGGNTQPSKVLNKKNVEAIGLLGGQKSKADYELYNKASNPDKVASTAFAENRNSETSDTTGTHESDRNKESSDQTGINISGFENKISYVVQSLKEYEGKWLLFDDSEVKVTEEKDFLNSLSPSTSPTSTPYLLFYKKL
Cytochrome P450 1A2 (Homo sapiens), sequence (P05177 whole entry, looked up): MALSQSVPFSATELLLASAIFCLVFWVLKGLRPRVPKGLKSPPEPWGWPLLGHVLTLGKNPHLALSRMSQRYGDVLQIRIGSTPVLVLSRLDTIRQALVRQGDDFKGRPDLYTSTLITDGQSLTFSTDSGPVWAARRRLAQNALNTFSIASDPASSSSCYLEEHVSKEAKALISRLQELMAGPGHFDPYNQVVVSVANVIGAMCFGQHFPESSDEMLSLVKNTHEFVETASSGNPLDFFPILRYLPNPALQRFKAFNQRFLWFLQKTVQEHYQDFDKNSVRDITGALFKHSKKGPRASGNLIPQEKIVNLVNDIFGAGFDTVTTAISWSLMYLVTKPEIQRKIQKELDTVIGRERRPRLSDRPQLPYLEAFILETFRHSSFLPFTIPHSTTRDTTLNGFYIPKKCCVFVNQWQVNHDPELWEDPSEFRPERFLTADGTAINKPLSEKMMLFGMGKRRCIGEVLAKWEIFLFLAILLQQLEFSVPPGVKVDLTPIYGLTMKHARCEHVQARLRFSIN
Glucocorticoid receptor (Homo sapiens), sequence (P04150 whole entry, looked up, the tested form may be a part): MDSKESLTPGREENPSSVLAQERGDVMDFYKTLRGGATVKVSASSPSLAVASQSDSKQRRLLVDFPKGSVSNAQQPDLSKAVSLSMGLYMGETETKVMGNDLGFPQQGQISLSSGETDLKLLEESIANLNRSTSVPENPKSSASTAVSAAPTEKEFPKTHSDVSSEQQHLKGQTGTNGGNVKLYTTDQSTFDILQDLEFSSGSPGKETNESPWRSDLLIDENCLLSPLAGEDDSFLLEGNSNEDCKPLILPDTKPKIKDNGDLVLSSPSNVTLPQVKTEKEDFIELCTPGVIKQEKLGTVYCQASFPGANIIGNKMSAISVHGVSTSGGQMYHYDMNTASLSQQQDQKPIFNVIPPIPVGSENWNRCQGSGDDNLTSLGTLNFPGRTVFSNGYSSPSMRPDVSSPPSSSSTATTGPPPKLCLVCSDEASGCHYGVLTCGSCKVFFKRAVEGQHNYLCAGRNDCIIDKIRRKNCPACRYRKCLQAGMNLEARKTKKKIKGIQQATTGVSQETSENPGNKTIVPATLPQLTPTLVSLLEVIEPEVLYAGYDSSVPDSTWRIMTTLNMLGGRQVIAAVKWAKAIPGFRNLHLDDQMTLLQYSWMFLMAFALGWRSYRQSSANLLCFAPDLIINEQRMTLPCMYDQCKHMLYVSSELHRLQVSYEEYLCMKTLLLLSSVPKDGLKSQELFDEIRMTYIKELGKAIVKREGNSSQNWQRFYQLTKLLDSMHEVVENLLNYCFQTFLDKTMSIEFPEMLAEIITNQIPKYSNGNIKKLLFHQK
3',5'-cyclic-AMP phosphodiesterase 4B (Homo sapiens), sequence (Q07343 whole entry, looked up): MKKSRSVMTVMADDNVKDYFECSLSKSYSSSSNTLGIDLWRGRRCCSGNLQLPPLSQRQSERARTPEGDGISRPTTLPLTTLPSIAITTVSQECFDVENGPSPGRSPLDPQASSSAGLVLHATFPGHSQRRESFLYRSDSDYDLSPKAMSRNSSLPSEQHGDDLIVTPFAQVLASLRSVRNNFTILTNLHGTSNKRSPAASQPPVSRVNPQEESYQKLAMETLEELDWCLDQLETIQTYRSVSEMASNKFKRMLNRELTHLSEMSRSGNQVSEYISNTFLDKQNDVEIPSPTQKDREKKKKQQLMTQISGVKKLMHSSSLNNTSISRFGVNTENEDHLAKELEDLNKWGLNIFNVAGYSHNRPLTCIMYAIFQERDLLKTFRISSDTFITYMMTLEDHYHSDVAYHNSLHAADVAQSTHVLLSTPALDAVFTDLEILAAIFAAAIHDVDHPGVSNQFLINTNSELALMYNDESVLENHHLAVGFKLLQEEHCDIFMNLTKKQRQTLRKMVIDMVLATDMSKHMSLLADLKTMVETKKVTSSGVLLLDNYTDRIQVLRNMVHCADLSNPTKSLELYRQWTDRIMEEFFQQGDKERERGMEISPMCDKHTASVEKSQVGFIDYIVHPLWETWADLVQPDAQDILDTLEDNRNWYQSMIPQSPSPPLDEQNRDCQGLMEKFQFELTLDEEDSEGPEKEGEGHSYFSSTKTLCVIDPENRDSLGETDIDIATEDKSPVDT
Cytochrome P450 2D6 (Homo sapiens), sequence (P10635 whole entry, looked up): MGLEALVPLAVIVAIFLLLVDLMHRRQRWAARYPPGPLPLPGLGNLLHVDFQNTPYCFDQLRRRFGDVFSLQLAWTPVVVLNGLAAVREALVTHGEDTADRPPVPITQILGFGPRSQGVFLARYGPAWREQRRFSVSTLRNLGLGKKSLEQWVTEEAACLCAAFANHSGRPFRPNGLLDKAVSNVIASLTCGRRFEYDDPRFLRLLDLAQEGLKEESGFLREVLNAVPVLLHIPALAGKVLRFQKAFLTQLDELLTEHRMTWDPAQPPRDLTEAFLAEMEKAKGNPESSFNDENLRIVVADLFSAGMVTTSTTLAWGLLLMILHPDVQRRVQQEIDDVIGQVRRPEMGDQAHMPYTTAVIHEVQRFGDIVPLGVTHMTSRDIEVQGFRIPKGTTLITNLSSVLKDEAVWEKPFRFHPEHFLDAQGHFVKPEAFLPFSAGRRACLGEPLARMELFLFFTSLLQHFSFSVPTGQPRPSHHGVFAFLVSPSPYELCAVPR
Cytochrome P450 3A4 (Homo sapiens), sequence (P08684 whole entry, looked up): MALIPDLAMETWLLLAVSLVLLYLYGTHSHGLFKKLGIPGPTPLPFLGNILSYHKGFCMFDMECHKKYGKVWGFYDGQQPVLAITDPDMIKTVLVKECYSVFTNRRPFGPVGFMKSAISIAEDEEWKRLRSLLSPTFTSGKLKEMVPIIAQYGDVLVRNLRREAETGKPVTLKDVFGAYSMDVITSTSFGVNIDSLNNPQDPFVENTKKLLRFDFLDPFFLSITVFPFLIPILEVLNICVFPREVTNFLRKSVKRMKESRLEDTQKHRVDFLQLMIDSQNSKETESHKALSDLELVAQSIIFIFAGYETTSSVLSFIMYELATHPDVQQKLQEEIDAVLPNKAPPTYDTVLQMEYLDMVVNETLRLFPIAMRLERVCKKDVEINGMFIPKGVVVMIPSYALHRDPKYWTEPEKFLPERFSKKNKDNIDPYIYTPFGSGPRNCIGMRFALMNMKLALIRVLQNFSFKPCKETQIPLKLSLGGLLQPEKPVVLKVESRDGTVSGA

O=C(Oc1ccccc1)N1CCC2(CCN(Cc3nccs3)CC2)CC1
outcome [1]: inactive | Potency [2]: inactive | outcome [3]: inactive | Potency [4]: > 46 µM (inactive) | outcome [5]: inactive | Potency [6]: inactive | Potency [7]: 25.1 µM (active) | outcome [8]: inactive

C[C@H](CCC(=O)O)[C@H]1CC[C@@H]2[C@H]3CC[C@H]4C[C@@H](O)CC[C@@]4(C)[C@H]3CC[C@]21C
activity change, negative = inhibition [9]: 2.39% (inactive) | max response [9, 15]: -11.2% | max response [9, 16]: -8.48%

C[N+]1([O-])[C@@H]2CC(OC(=O)[C@@H](CO)c3ccccc3)C[C@@H]1[C@H]1O[C@H]12 (stereo not given in full)
activity change, negative = inhibition ([10]; at 17.2 µM (top of the series)): -52.1% (active) | activity, negative = inhibition ([11]; parasite line A): -0.201% (inactive) | activity, negative = inhibition ([11]; parasite line B): -5.73% (inactive) | Potency (CP203): inactive | Potency (CP268): inactive | Potency (CP297): inactive

CCNC[C@H](O)c1cccc(O)c1
activity change, negative = inhibition ([10]; at 17.2 µM (top of the series)): -13.2% (inactive) | activity, negative = inhibition ([11]; parasite line A): -4.47% (inactive) | activity, negative = inhibition ([11]; parasite line B): 2.63% (inactive) | Potency (CP215): inactive | Potency (CP268): inactive

COc1ccc2c(c1O)-c1c(OC)c(OC)cc3c1[C@H](C2)N(C)CC3
Potency [12]: inactive

CC(C)CN1CC2(CCN(C(=O)c3ccncc3)CC2)C1
Potency [12]: 3.98 µM (active)

COP(=S)(OC)Oc1ccc([N+](=O)[O-])cc1
Potency [9]: 22.4 µM (active)

C[C@]12CC[C@H](O)CC1=CCC1C2CC[C@]2(C)C(=O)CC[C@@H]12 (stereo not given in full)
Potency (CP297): 19 µM (active)

ClC1=C(Cl)C2(Cl)C3C4CC(C5OC45)C3C1(Cl)C2(Cl)Cl (stereo not given)
Potency (CP203): inactive | Potency (CP215): inactive

CCN1C[C@]2(C)CC[C@H](O)[C@@]34[C@@H]5CC6[C@@H](OC)C[C@@](O)([C@@H]5[C@@H]6O)[C@H](C[C@@H]23)[C@H]14
outcome [1]: inactive | Potency [2]: inactive | activity change, negative = inhibition ([10]; at 17.2 µM (top of the series)): -2.56% (inactive) | outcome [3]: inactive | Potency [13]: > 20.6 µM (inactive) | Potency [4]: > 20.6 µM (inactive) | outcome [5]: inactive | Potency [6]: inactive | activity change, negative = inhibition [9]: -2.73% (inactive) | max response [9, 15]: -6.13% | max response [9, 16]: -11.4% | Potency [14]: inactive

CCN1C[C@]2(COC)CC[C@H](O)[C@@]34[C@@H]5C[C@H]6[C@@H](OC)[C@H]5[C@](O)(C[C@@H]6OC)[C@@](O)([C@@H](OC)[C@H]23)[C@@H]14
outcome [1]: inactive | Potency [2]: inactive | activity change, negative = inhibition ([10]; at 17.2 µM (top of the series)): 2.57% (inactive) | outcome [3]: inactive | Potency [13]: > 20.6 µM (inactive) | Potency [4]: > 20.6 µM (inactive) | outcome [5]: inactive | Potency [6]: inactive | activity change, negative = inhibition [9]: 0.923% (inactive) | max response [9, 15]: -10.9% | max response [9, 16]: -9.81% | Potency [14]: inactive

COc1ccc(OC)c([C@H](O)[C@H](C)N)c1
outcome [1]: inactive | Potency [2]: inactive | activity change, negative = inhibition ([10]; at 17.2 µM (top of the series)): 4.39% (inactive) | activity change, negative = inhibition ([10]; at 38 µM (top of the series)): 2.27% (inactive) | outcome [3]: inactive | Potency [13]: > 46 µM (inactive) and > 20.6 µM (inactive) | Potency [4]: > 46 µM (inactive) and > 20.6 µM (inactive) | outcome [5]: inactive | Potency [6]: inactive | activity change, negative = inhibition [9]: 1.13% (inactive) | max response [9, 15]: 7.1% | max response [9, 16]: 6.97% | Potency [14]: inactive
